Laboratory results from PubChem BioAssay (NCI).
This is part of a sample that, as a whole, favours compounds with a hit. Of some 79,000 tested, about 15% had one in any assay. A number with no mark means an inactive call. Calls of active or inactive are those of the source. No stated cut-off is given here; in the data, active means growth inhibition above about 70%; inactive means the rest.

Tests used:
[1] = NCI Yeast Anticancer Drug Screen. Data for the rad50 strain (AID 155);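 further: 0% = growth of vehicle-only cultures of the same strain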; settings: S. cerevisiae rad50 strain growth inhibition; at 50.0 µM; stronger effect = higher value
Method in brief: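 Vehicle-treated cultures provide the reference for the growth inhibition reported for compound-exposed, repair-deficient yeast.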

[2] = NCI Yeast Anticancer Drug Screen. Data for the mec2-1 strain (AID 157); settings: S. cerevisiae mec2-1 strain, at 50.0 µM, stronger effect = higher value
Method in brief: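 Strain: mec2-1 (DNA repair/cell cycle alteration). Compound exposure, then growth measured; inhibition expressed relative to vehicle.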

[3] = NCI Yeast Anticancer Drug Screen. Data for the sgs1 mgt1 strain (AID 161);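 further: 0% = growth of cultures given vehicle only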; settings: S. cerevisiae sgs1 mgt1 strain, at 50.0 µM, stronger effect = higher value
Method in brief: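 Test agents were incubated with a DNA-repair-mutant yeast strain. Growth was then read and compared against vehicle-treated controls.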

[4] = NCI Yeast Anticancer Drug Screen. Data for the cln2 rad14 strain (AID 165);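 further: 0% = growth equal to vehicle treated cultures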; settings: S. cerevisiae cln2 rad14 strain, at 50.0 µM, stronger effect = higher value
Method in brief: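 Compounds are applied to the cln2 rad14 yeast strain, and growth is then compared with that of vehicle-treated cultures to give inhibition.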

[5] = NCI Yeast Anticancer Drug Screen. Data for the bub3 strain (AID 167); settings: S. cerevisiae bub3 mutant strain, at 50.0 µM, stronger effect = higher value
Method in brief: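 Mutant yeast screening strain plus compound; vehicle-treated cultures serve as the 0% inhibition reference.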

[6] = NCI Yeast Anticancer Drug Screen. Data for the mlh1 rad18 strain (AID 175); settings: S. cerevisiae mlh1 rad18 strain growth inhibition; at 50.0 µM; stronger effect = higher value
Method in brief: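 Read-out is yeast growth inhibition, calculated against vehicle-only controls. The compound was applied to a strain engineered with DNA damage repair alterations.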

Compound | growth inhibition [1] | growth inhibition [2] | growth inhibition [3] | growth inhibition [4] | growth inhibition [5] | growth inhibition [6]
Nc1cc(C(Br)(Br)Br)nc2ccccc12 | 17.4% | 7.45% | 16.8% | -0.2% | -11% | 31.8%
COc1cc(CC(=O)c2ccc3c(c2)OCO3)cc(OC)c1OC | -9.95% | -5.15% | -8.95% | -15.5% | 4.75% | -25.3%
CN1CCN(C(CO)Cc2ccccc2)CC1 (configuration not stated) | 3.85% | -10.1% | -9.5% | -15.8% | 8.8% | -7.4%
CCCCCSc1nc2c([nH]1)c(=O)n(C)c(=S)n2C | 14.5% | -6.35% | 1.95% | -8.8% | 0.6% | -15.6%
Cc1cc2nnc(-c3cccc([N+](=O)[O-])c3)n2c2nnnn12 | 25% | 31.1% | 21.6% | 66.7% | 37.8% | 36.7%
O=C(/C=C\c1ccccc1)c1ccc(-c2ccc([N+](=O)[O-])cc2)cc1 | 10.4% | 11.4% | 9.05% | -3.65% | 4.8% | 22.6%
OCC1OC(n2cnc3c([Se]Cc4ccccn4)ncnc32)C(O)C1O (configuration not stated) | 40% | -0.6% | 32% | -3.75% | -3.4% | 7.5%
CC(C)=C1C=CC=C1 | -8% | 0.65% | 1.6% | -5% | 9.4% | -6.95%
Cc1ccc2c(c1)-c1c3c(nn1C)-c1ccccc1SC3O2 (configuration not stated) | -0.35% | -7.75% | -13.1% | -3.6% | -5.75% | 9.15%
COC(CCl)OC | 3.75% | -18.6% | 15.8% | 10.3% | -9.7% | 2.6%
CC(=O)OCC1CCCCO1 (configuration not stated) | 2.6% | -1.65% | -6.1% | -0.2% | -0.2% | -4.7%
O=S(=O)([O-])[O-].O=c1[nH]cnc2nc[n-]c12.[OH3+].[OH3+].[Zn+2] | -26.8% | -29.2% | -20.6% | -7.9% | -30.9% | -36.2%
NC1=NOC(=O)C1c1ccccc1 (configuration not stated) | -19.1% | -45.3% | -10.2% | 2.55% | -9.5% | -19.8%
COc1cc(S(N)(=O)=O)c(OC)cc1N | 21.1% | -28.2% | -11.4% | 8.8% | -5.6% | -10.1%
COc1ccc(C#CC(O)C(F)(F)F)cc1 (configuration not stated) | -7.9% | -20.4% | -8.35% | -18.4% | -46% | -11.5%
CCOC(=O)C1=C(Nc2ccc(Cl)c(Cl)c2)OC/C1=N\NC(=O)Cc1ccccc1 | -49.8% | -22% | -4.05% | -12% | -11.7% | -35.4%
O=C(O)c1scc2c1CCCC2 | -1.65% | -21.7% | -7.5% | -67% | -22.3% | -39.6%
CC(C)=NNC(=O)c1n[nH]c(C)c1N=NN(C)C | 12.5% | -23.4% | 6.5% | -0.65% | -9.4% | 20.5%
O=C(O)CC(SSCc1ccccc1)C(=O)O (configuration not stated) | 5.1% | 16.6% | -4.15% | -12.2% | 12.7% | 20.8%
COc1ccc(CC[N+]2=Cc3cc(OC)c(OC)cc3CC2)cc1OC | -0.9% | -2.8% | 12.6% | 13.3% | 2.7% | 15.5%
COc1ccc(C2CC(=O)N(CC(=O)O)C(=O)C2)cc1 | 13.9% | 14.8% | 8.3% | -17% | -9.4% | 7.55%

Compound | growth inhibition [1] | growth inhibition [2] | growth inhibition [3] | growth inhibition [4] | growth inhibition [5] | growth inhibition [6]
Cc1ccccc1C(=O)OCCBr | 10.3% | -6.2% | 4.15% | -27.1% | 8.2% | 2.9%
CC1(c2ccc(-c3ccccc3)cc2)NC(=O)NC1=O (configuration not stated) | 3.55% | 10.3% | 14.9% | -22.5% | -4.85% | -2.3%
CCOP(=O)(CCP(=O)(CCP(=O)(OCC)OCC)CCP(=O)(OCC)OCC)OCC | -8.05% | 2.5% | -8.05% | -30.2% | -1.55% | -9.2%
Cc1ccc(Nc2nc(C)c(C(=O)C/C(=N/NC(N)=S)C(=O)Nc3cc(Cl)cc(Cl)c3)s2)cc1 | -13.3% | -13.1% | 15.6% | 22.1% | -13.4% | -27.8%
CCC(Oc1ccc(Cl)cc1Cl)C(=O)O (configuration not stated) | -4.4% | -9.8% | -8.65% | -8.25% | -10.2% | -1.75%
CN(C)CCSSCCN(C)C | -7.55% | -5.65% | -13.6% | -14.1% | -2.55% | -3.55%
CCC1SC(N)=NC1c1ccccc1 (configuration not stated) | 22.2% | 2.85% | 31.9% | 9.95% | 14.1% | 24.6%
O=C(Oc1c(Br)cc(Br)cc1C(=O)Oc1ccccc1)C(=O)Oc1c(Br)cc(Br)cc1C(=O)Oc1ccccc1 | 52.7% | 23.9% | 19.9% | 28.8% | 51.2% | 32.6%
Nc1ccc(S(=O)(=O)NC2C(O)OC(CO)C(O)C2O)cc1 (configuration not stated) | 15.6% | -16.2% | 6.65% | -21.6% | 9.7% | 28.4%
CC1CCC2CC(=O)C(Br)CC2(C)C1C (configuration not stated) | 23.6% | -8.95% | 9.75% | -5.35% | -3.95% | 7.45%
CC(C)NC(=O)Oc1ccccc1C(=O)OCc1ccccc1 | -0.45% | 14.1% | 28.9% | -15.1% | 13.4% | 21.2%
CC(=O)c1cc2c(cc1C)C(C)CCC2(C)C (configuration not stated) | -7% | -29.4% | -9.6% | -6.1% | 1.9% | -22.5%
Nc1cc(=O)[nH]c(N2CCN(c3ccccc3)CC2)n1 | 1.15% | -4.9% | -14.3% | 6.15% | 6.15% | 12.4%
N#CC(=Nc1cc(Cl)cc(Cl)c1)C1=C(O)c2ccccc2C1=O | 5.75% | 0.6% | 30.1% | 14.1% | 35.9% | 11%
C=CC(=O)Nc1ccc(Br)cc1 | 2.85% | -9.2% | -4.35% | -6.9% | 8.65% | 2.35%
CN(C)CC1CCC(CN(C)C)C(=O)C1=O (configuration not stated) | -36% | -39.4% | -64.5% | -14.7% | -31.3% | -31.3%
COc1ccc(CCc2cc(OC)c(O)c(OC)c2)cc1 | 18.5% | 14.8% | 36% | 19% | 30.1% | 41%
CCOC(=S)SC1OC(COC(C)=O)C(OC(C)=O)C(OC(C)=O)C1OC(C)=O (configuration not stated) | 57.5% | 11.4% | 55.2% | 45.8% | 17.2% | 10.7%
CC(=O)Oc1cccc2c(/C=N/NC(N)=S)ncc(C)c12 | 87.6% (active) | 78.3% (active) | 86.7% (active) | 83.5% (active) | 84.6% (active) | 90.3% (active)
O=C(O)CCCC/C=C/CCCCCCC1C=CCC1 (configuration not stated) | -23.4% | -35.9% | 9.8% | 0.7% | -3.65% | 1.65%
CC(C)CSc1nc(N)nc2c1ncn2CC(C)C | -8.65% | -6.4% | 32.7% | -21.7% | 29.4% | 18.9%
